PubChem BioAssay
Where “and” joins values, the source holds several entries; their conditions need not be identical. Identical values can stand only once. Calls of active or inactive are those of the source.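 Rule for the calls, unless noted: active = normalized viability below 100% at a tested concentration; inactive = the rest.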

Assays:
[1] = system: Aerobactin synthetase IucA (Klebsiella pneumoniae); experiment: inhibition of K. pneumoniae IucA enzyme – biochemical, Tocris library, absorbance (AID 1345561; call rule not given here;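 note: 100% = enzyme without compound and 0% = no enzyme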); conditions: purified IucA enzyme assay, absorbance (OD) read-out; stronger effect = lower value;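 tested at 8 µM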
[2] = viability loss with induced miR-34 in A549 – imaging, A549 dox-inducible miR-34, nuclei and caspase counts, primary screen (AID 1347080;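 active = compounds whose cell count with miR-34 switched on is under 0.7 times the count with it off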); conditions: A549 miR-34 inducible, Hoechst nuclei count, 48 h
[3] = MELAS cybrid and Rieske KO viability enhancers – cell-based, MELAS cybrids, Rieske KO mouse fibroblasts, CellTiter-Glo, primary screen (AID 1508586;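 active = mean z-score across replicates of 1.96 or higher in either the MELAS or the Rieske mutant cell line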;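 note: z relative to plate mean and SD of compound and empty wells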); conditions: low glucose
[4] = drug combination growth inhibition, ovarian cancer – cell-based, oncology-focused library, rucaparib conditional, profiling panel (AID 1508598); conditions: patient-derived ovarian cancer cells, CellTiter-Glo viability, 144 h, stronger effect = lower value
[5] = galactose survival enhancers in mitochondrial complex I cybrids – cell-based, galactose medium, ATP luminescence, primary screen (AID 1645843;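 active = z-score of at least 1.8 in each of two replicates, scored against plate mean and spread of sample wells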;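 note: positive z means more ATP and so rescue of galactose-driven cybrid death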); conditions: complex I mutant cybrid cells, 72 h, stronger effect = higher value
[6] = system: Hepatitis C virus NS3 helicase; experiment: blockers of NS3h binding to ssDNA – biochemical, fluorescence polarization, LOPAC1280 library, primary screen (AID 687035; in the data active = inhibition above about 37%); conditions: Purified HCV NS3 helicase, Cy5-dT15 ssDNA binding fluorescence polarization; stronger effect = higher value; concentration not given here
[7] = compounds altering Cy5-DNA-NS3h complex signal – biochemical, LOPAC1280, artefact control for HCV NS3 helicase inhibitor project (AID 687037; call rule not given here); conditions: Cy5-DNA-NS3h complex fluorescence interference counterscreen
[8] = chitosan synthesis blockers in C. neoformans – flow cytometry, Cibacron Brilliant Red staining (AID 1347148; call rule not given here;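 note: compound exposure lasted three days at 37 degrees C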); conditions: Cryptococcus neoformans chitosan, stronger effect = lower value; at 10 µM unless noted
[9] = stronger effect = lower value, cell number ratio, induced over uninduced
[10] = measured here: relative caspase fold change +Dox/-Dox
[11] = measured here: total cells with miR-34 induction, stronger effect = lower value
[12] = measured here: total cells without miR-34 induction

Cc1ccc(-c2csc(NC(=O)c3ccccc3)n2)c(C)c1
0.603 and 0.953: fold change [2, 10]
0.265: z-score ([3]; Rieske KO mouse fibroblast survival, CellTiter-Glo 72 h)
inactive: remaining activity [1] 101% | fold change [2, 9] 0.855 and 0.98 | z-score ([3]; MELAS cybrid survival, CellTiter-Glo 48 h, stronger effect = higher value) -0.247 | viability ([4]; at 0.000305 µM, OCI-C5x cells, with rucaparib 10 µM, 100% = cells with rucaparib alone) 125% | viability ([4]; at 0.000305 µM, OCI-C5x cells, without rucaparib) 121% | viability ([4]; at 0.000305 µM, OCI-P5x cells, with rucaparib 20 µM, 100% = cells with rucaparib alone) 102% | viability ([4]; at 0.000305 µM, OCI-P5x cells, without rucaparib) 106% | viability ([4]; at 0.00122 µM, OCI-C5x cells, with rucaparib 10 µM, 100% = cells with rucaparib alone) 119% | viability ([4]; at 0.00122 µM, OCI-C5x cells, without rucaparib) 117% | viability ([4]; at 0.00122 µM, OCI-P5x cells, without rucaparib) 101% | viability ([4]; at 0.00488 µM, OCI-C5x cells, with rucaparib 10 µM, 100% = cells with rucaparib alone) 132% | viability ([4]; at 0.00488 µM, OCI-C5x cells, without rucaparib) 125% | viability ([4]; at 0.00488 µM, OCI-P5x cells, without rucaparib) 105% | viability ([4]; at 0.0195 µM, OCI-C5x cells, with rucaparib 10 µM, 100% = cells with rucaparib alone) 115% | viability ([4]; at 0.0195 µM, OCI-C5x cells, without rucaparib) 113% | viability ([4]; at 0.0195 µM, OCI-P5x cells, with rucaparib 20 µM, 100% = cells with rucaparib alone) 102% | viability ([4]; at 0.0781 µM, OCI-C5x cells, with rucaparib 10 µM, 100% = cells with rucaparib alone) 125% | viability ([4]; at 0.0781 µM, OCI-C5x cells, without rucaparib) 117% | viability ([4]; at 0.0781 µM, OCI-P5x cells, with rucaparib 20 µM, 100% = cells with rucaparib alone) 103% | viability ([4]; at 0.0781 µM, OCI-P5x cells, without rucaparib) 103% | viability ([4]; at 0.313 µM, OCI-C5x cells, with rucaparib 10 µM, 100% = cells with rucaparib alone) 123% | viability ([4]; at 0.313 µM, OCI-C5x cells, without rucaparib) 116% | viability ([4]; at 0.313 µM, OCI-P5x cells, with rucaparib 20 µM, 100% = cells with rucaparib alone) 100% | viability ([4]; at 1.25 µM, OCI-C5x cells, with rucaparib 10 µM, 100% = cells with rucaparib alone) 131% | viability ([4]; at 1.25 µM, OCI-C5x cells, without rucaparib) 112% | viability ([4]; at 1.25 µM, OCI-P5x cells, without rucaparib) 103% | viability ([4]; at 5 µM, OCI-C5x cells, with rucaparib 10 µM, 100% = cells with rucaparib alone) 155% | viability ([4]; at 5 µM, OCI-C5x cells, without rucaparib) 115% | viability ([4]; at 5 µM, OCI-P5x cells, without rucaparib) 100% | z-score [5] -0.675
6970 and 3650: cell count [2, 11]
active: viability ([4]; at 0.00122 µM, OCI-P5x cells, with rucaparib 20 µM, 100% = cells with rucaparib alone) 99.9% | viability ([4]; at 0.00488 µM, OCI-P5x cells, with rucaparib 20 µM, 100% = cells with rucaparib alone) 98.6% | viability ([4]; at 0.0195 µM, OCI-P5x cells, without rucaparib) 98.4% | viability ([4]; at 0.313 µM, OCI-P5x cells, without rucaparib) 99.4% | viability ([4]; at 1.25 µM, OCI-P5x cells, with rucaparib 20 µM, 100% = cells with rucaparib alone) 98.2% | viability ([4]; at 5 µM, OCI-P5x cells, with rucaparib 20 µM, 100% = cells with rucaparib alone) 91.8%
8160 and 3730: cell count [2, 12]

C1CCC(N=C(NC23CC4CC(CC(C4)C2)C3)N2CCOCC2)CC1
8350: cell count [2, 12]
8260: cell count [2, 11]
0.888: fold change [2, 10]
inactive: inhibition [6] -4% | fluorescence ratio (interference) [7] 1 | remaining activity [1] 116% | fold change [2, 9] 0.989 | fold fluorescence [8] 11.7 [at 130.9 µM] | z-score [5] -0.33
